Source: the supplement of paper PMC6555819

Columns and labels:
Test in all cases: PBM binding z-score (relative to random genomic background probes); higher = stronger binding; sequences stand for … in GC…GCGATTGACAGCGTAGAATGAAGG
[1] = tested on: RARb homodimer (NR concentration 270 nM)
Outline: (§1)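 The probes on custom Agilent 4×180K protein-binding microarrays were double-stranded, with 34-nt variable regions bearing direct-repeat seeds, single-nucleotide variants, half-site ablations and random human genomic background sequences. Incubation lasted 1 h with ligand-free nuclear receptor dimers in PBS pH 7.4, 2% milk, 0.02% Triton X-100, 1 mM DTT, 0.2 mg/mL BSA and 0.4 mg/ml salmon testes DNA. Antibodies against each partner (one per run) detected bound dimers, and fluorescence scans were regression-normalized. Binding z-scores take the random background probes as reference.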

[2] = tested on: RARg:RXRa (NR concentration 270 nM, RXRa partner concentration 90 nM)
Outline: as §1

[3] = tested on: RARg homodimer (NR concentration 270 nM)
Outline: as §1

[4] = tested on: RXRa DBDmut IVT, anti-RXR (DBD mutation: RXRa K156A/R161A, NR concentration 90 nM)
Outline: as §1

[5] = tested on: RXRa homodimer (NR concentration 180 nM)
Outline: as §1

[6] = tested on: THRa:RXRa (NR concentration 90 nM, RXRa partner concentration 90 nM)
Outline: as §1

[7] = tested on: THRa homodimer (NR concentration 90 nM)
Outline: as §1

[8] = tested on: VDR homodimer (NR concentration 270 nM)
Outline: as §1

Sequence	PBM binding z-score [1]	PBM binding z-score [2]	PBM binding z-score [3]	PBM binding z-score [4]	PBM binding z-score [5]	PBM binding z-score [6]	PBM binding z-score [7]	PBM binding z-score [8]
TCTCGGAGGACTCGAAAGGTCAGAGCTCGACATC	4.25	3.85	3.31	0.558	3.57	2.68	0.256	0.189
ACTAGCAGTCCAAGTTTGGGTCACTCAAACAAAG	1.97	0.986	0.834	0.395	0.691	2.16	1.07	0.0671
TCTTGTAGATCAATAGAGGTTAAGCAAGTGCGCT	1.25	0.719	0.343	0.564	1.32	2.68	-0.555	0.376
GCGACTGGGGCCAAGCAGGTTACCATAAGGTTGG	1.2	0.615	0.586	-0.252	0.329	1.3	0.0537	0.051
TCGAGTAGGTTCGTCGGGGCATTCAGCCAACATA	0.49	0.1	-0.361	2.31	0.365	0.871	0.192	2.33
GCATGTAGATCAAGGTTAAGAAAGACTAAGCTAA	-0.0945	0.235	0.318	0.0216	0.645	1.26	-0.345	-0.573
ATCGTAAGGTCGAAGGTGAGTATACCCACCCGAA	1.59	2.97	2.44	1.58	3.4	2.98	1.59	0.909
CGTCCAAGGTCAATGCTACGTCAGTGAAAGCATT	4.04	5.67	6.18	3.58	4.83	3.53	1.75	2.18
CGTCCAAGGTCAAAGGTCAGTCAAGAGATGACGG	5.67	8.89	8.17	4.11	10.3	4.85	2.87	3.58
AGTCAAAGTACACTAGGTAACGTAAGATTCAGCT	0.288	0.245	0.909	1.11	0.318	0.479	-0.0974	0.127
GCTTACGGTTCAAAGGTTATAGCATGAATAGAAT	1.54	3.57	1.39	2.62	7.16	2.59	0.09	2.52
CGAACTAGGTCAAAGACAGTGAATCTCCGCACGC	2.53	3.63	3.88	1.57	2.67	2.39	0.814	0.508
TTACCAAGGTGAAGCTCGTTGATCCCTCTGTAGA	0.199	0.159	-0.0803	-0.864	0.473	1.57	0.166	-0.835
TCTCTTAGTTGATTAGGGCAACCGAAACAGCGGA	0.99	0.874	0.649	1.47	0.82	0.934	0.61	0.608
CAAACTAGGTCAAGGGCAAAGTCGGTTTGTGCCA	4.17	3.94	4.68	2.01	3.06	3.27	1.43	1.79
CAAACTAGGTCAAGAAGTCAAAGTCCGCTTCCCG	3.2	4.44	4.23	1.32	2.97	2.65	0.74	0.478
GGAACGAGGGCAGAGTTGATAGCATCTGTCGACG	0.448	0.934	1.12	1.49	0.588	0.324	-0.629	0.314
ATCTCTAGGAAAAAGTTCAGTGAATCCCGAGGAT	1.74	1.01	1.4	0.393	0.399	0.0597	-0.127	1.42
ACTATTAGTTTAGACGAGGGCAACCGATAGGTTG	1.49	0.78	1.15	0.931	0.581	2.5	0.435	1.65

Sequence	PBM binding z-score [1]	PBM binding z-score [2]	PBM binding z-score [3]	PBM binding z-score [4]	PBM binding z-score [5]	PBM binding z-score [6]	PBM binding z-score [7]	PBM binding z-score [8]
CGTCCAATGTCAATGCTAGGTCAGTGAAAGCATT	2.73	3.07	1.98	0.448	0.676	2.23	0.915	0.181
CCTAGTTTGTCAGGAGGTCACACACCGGATATGA	4.01	4.61	3.87	1.93	4.52	3.62	2.87	3.26
TGAATCAGGTTAAAGATCAGGGAACGTGGCGTCG	-7.29e-05	0.805	0.611	-0.0911	1.71	1.04	-0.365	-0.0211
CAAACTAGGTCACCGGAAGGTCACAGTCCGCATG	5.72	8.31	7.76	2.19	6.67	4.49	3.69	3.04
CGATCTAGGTCAGAACAGGACAGTGAAGGATGAT	1.97	2.2	2.89	0.851	0.982	3.36	0.505	-0.107
CTACCAAGGTGAGCAAGGTCGTTGATTACTATTC	1.65	0.951	0.78	0.939	1.03	2.77	1.29	1.42
CAAACTAGGTCACCAGAAGGTCAAAGTCCGCATG	5.5	8.08	7.22	2.32	6.38	4.35	2.59	3.71
ATCTCTAGGTATAAGTTCAGTGAATCCCGAGGAT	1.42	1.17	1.31	0.993	0.674	0.824	0.567	2.79
TGACCAAGGTGAAGGTCGTTGATCCCTCTGTAGA	1.87	1.64	1.25	-0.322	1.84	2.37	0.58	0.744
ATCTCTGGGTAAAGTTCAGTGAAAGATCGATAGA	2.68	2.19	2.4	1.43	1.57	1.11	0.412	1.62
TCTACTTGGTCAAAGGTCACACACTCGAAATGCG	5.11	7.2	6.3	2.19	8.15	4.24	2.7	2.68
CCGACTGGGGCAGAAAGGTAACCATACCATCCGG	0.454	0.234	0.586	-1.12	0.166	0.0799	-0.606	-0.291
GTTCCAAGGTGAATAGGTCGTTGATGAGTAGGCG	2.22	2.74	1.76	0.23	1.72	2.4	0.975	0.742
GATACAGGGTCAAGCCCAGAGTACGCGTATTGAT	3.52	5.73	5.47	2.9	6.59	3.45	0.87	2.39
TCGCCTAGGTCATGCGGGCCAGTATAGTGTCGGC	3.2	3.96	4.3	1.28	2.9	3.29	1.43	0.82
AGAATGAGGTTATACGTAGATGAGGGAAGAAAGT	0.964	1.74	1.17	1.8	2.24	2.26	0.843	0.924
ATATGTAGGGTAGCTGGGGTCATTCAGACTAGGC	3.6	3.62	2.23	1.78	5.16	4.74	3.57	4.92
TCTATTAGTTGCTTAGGGCAACCGAAACAGCGGA	0.716	0.433	0.547	1.23	0.549	0.996	0.379	0.236
ATCTCTAGGTAAAAGTTCAGTTAATCCCGAGGAT	2.52	2.1	2.04	0.885	1.63	1.61	0.805	2.12

Sequence	PBM binding z-score [1]	PBM binding z-score [2]	PBM binding z-score [3]	PBM binding z-score [4]	PBM binding z-score [5]	PBM binding z-score [6]	PBM binding z-score [7]	PBM binding z-score [8]
TCTCGTAGATCAAAGGTTAAGAAAGCCGAAGCCT	1.36	1.65	0.587	0.764	2.94	1.14	-0.441	0.265
TCATATAGGTAAAAGGTGCAAGTCGGTGTGGTAA	0.775	0.469	0.207	1.9	1.27	0.295	-0.18	0.772
TCTAGTTGGTCAAAGGTCACAAACTCGAAATGCG	4.92	6.76	6.07	1.79	7.88	3.84	1.73	2.43
CGTCAAAGTTCAACGAAGGTAACGTAAAGCACGC	4.08	5.47	6.39	4.2	4.5	4.52	0.29	3.33
TGAATGAGGTTAAAGATCAGGAAACGTGGCGTCG	0.6	2.53	1.23	1.25	3.88	2.41	0.21	0.62
CTTGCTAGGTCAATGGTCAGCTAAAGCAGCTCGC	2.82	3.48	4.68	1.61	2.34	2.13	0.43	-0.158
GCTGCTAGGTCAGGTTGGTAAGCTAACGGGTACG	2.26	2.6	3.55	0.418	1.02	1.7	0.477	0.193
ACTCGGAGGAAAAAGGTCAGAGCTACGCCAGTGA	4.12	4.09	3.97	-0.291	3.67	2.24	-0.145	0.161
GCATATAGGTAATACAAGGTGAATGTCCGATTGT	0.685	0.413	0.66	0.0909	0.689	4.18	0.928	-0.178
ACTAGCAGGCCAAGGGTAACTCAAGATTAGTCCG	0.76	0.469	0.734	-0.0114	0.59	0.54	-0.321	-0.349
CTCGAAAGGTCGCTTGAGGTGAGTATACGGATAA	2.86	3.95	3.9	1.89	3.66	5.16	1.09	0.912
TCATATAGGTAATACAGGTGAAAGTGGGCATCTA	0.844	0.777	0.705	2.06	1.3	0.901	0.52	0.577
CGTCAAAGTTCAAGGTAACATAACAGAAAGCAGC	3.84	5.43	6.33	4.63	4.69	2.92	1.05	2.9
CGTCCAAGGTCATAGGCGGTCAGTGAAGACAGAT	4.09	6.05	6.4	3.89	5.94	4.35	2.21	3.22
ACAGACCGGTGATGAAGGTAACTCAGGCTATCAT	-0.0627	-0.0765	0.11	-0.318	-0.04	0.648	-0.0295	-0.605
TCATATAGGTAAAAGGCGAAAGTCGGTGTGGTAA	-0.139	0.0161	-0.195	1.51	0.665	-0.0856	-0.0858	0.0813
CCGACTGGGGCAAGGTTCCCATAACGCACAGCCA	0.27	0.259	0.433	-0.627	0.314	-0.0449	-0.119	-0.153
AGAATGAGGTTACCAAAGATCAGGCAAACGCTTG	0.854	1.97	1.63	1.16	2.65	2.84	0.538	-0.192
